According to PubChem BioAssay (NCI):
Compounds without any hit were thinned out: in the full panel of roughly 83,000, 20% have a hit.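 Plates (96-well) were seeded with cells, treated with compound at one concentration, and incubated for 48 hours before percent growth was determined.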 Calls of active or inactive are those of the source. How the source made its calls: active means growth percent below 10; inactive means the rest.

Columns and labels:
Assay in all cases: NCI-60 one-dose screen, 48 h (100 = growth as untreated, 0 = no growth, -100 = all killed)
Details in all cases: 10 µM unless noted
DU-145 prostate = tested on: DU-145 prostate
K-562 leukemia = tested on: K-562 leukemia
MALME-3M melanoma = tested on: MALME-3M melanoma
MDA-MB-231 breast = tested on: MDA-MB-231 breast
RXF 393 renal = tested on: RXF 393 renal
SF-268 CNS = tested on: SF-268 CNS
SF-295 CNS = tested on: SF-295 CNS
SF-539 CNS = tested on: SF-539 CNS
UACC-257 melanoma = tested on: UACC-257 melanoma
M14 melanoma = tested on: M14 melanoma
HCT-15 colon = tested on: HCT-15 colon
HT29 colon = tested on: HT29 colon
SNB-75 CNS = tested on: SNB-75 CNS
SNB-19 CNS = tested on: SNB-19 CNS
U251 CNS = tested on: U251 CNS
PC-3 prostate = tested on: PC-3 prostate
SK-MEL-5 melanoma = tested on: SK-MEL-5 melanoma
UACC-62 melanoma = tested on: UACC-62 melanoma
LOX IMVI melanoma = tested on: LOX IMVI melanoma
SK-MEL-28 melanoma = tested on: SK-MEL-28 melanoma

Measured: growth

CC1=C(SCCC(=O)OC(C[Se]C2=C(C)C(=O)c3ccccc3C2=O)C(=O)NCCCCCC(=O)OCc2ccccc2)C(=O)c2ccccc2C1=O (stereo not given)
inactive: DU-145 prostate 39.1% | K-562 leukemia 21.6% | MALME-3M melanoma 45.6% | MDA-MB-231 breast 59% | RXF 393 renal 57.8% | SF-268 CNS 48.8% | UACC-257 melanoma 45.4% | HCT-15 colon 56.5% | HT29 colon 25.9% | SNB-75 CNS 55.5% | SNB-19 CNS 38.6% | U251 CNS 22.9% | PC-3 prostate 11.4% | UACC-62 melanoma 65.2% | LOX IMVI melanoma 39.7% | SK-MEL-28 melanoma 53.6%
active: SF-295 CNS -7.98% | SF-539 CNS 9.31% | M14 melanoma -1.57% | SK-MEL-5 melanoma 8.74%

O=C(c1ccccc1)N1N=C(c2ccccc2)CC1c1nnc2n(Cc3ccccc3)c(=O)c3c4c(sc3n12)CCCC4 (stereo not given)
inactive: DU-145 prostate 116% | K-562 leukemia 116% | MALME-3M melanoma 85.2% | MDA-MB-231 breast 111% | RXF 393 renal 104% | SF-268 CNS 99.3% | SF-295 CNS 138% | SF-539 CNS 92.1% | UACC-257 melanoma 112% | M14 melanoma 111% | HCT-15 colon 102% | HT29 colon 101% | SNB-75 CNS 108% | SNB-19 CNS 101% | U251 CNS 98.3% | PC-3 prostate 97.9% | SK-MEL-5 melanoma 109% | UACC-62 melanoma 112% | LOX IMVI melanoma 91.8% | SK-MEL-28 melanoma 106%

CCOC(=O)c1c2c(n3ccc(NC(=O)OC(C)(C)C)cc13)C(=O)c1ncccc1C2=O
active: DU-145 prostate -30.2% | K-562 leukemia -23.9% | MALME-3M melanoma -21.6% | MDA-MB-231 breast 2.02% | RXF 393 renal -38.4% | SF-268 CNS -16.7% | SF-295 CNS -67.1% | SF-539 CNS -45.9% | UACC-257 melanoma -40.9% | M14 melanoma -55.8% | HCT-15 colon -69.5% | HT29 colon -50.9% | SNB-75 CNS -32.2% | SNB-19 CNS -54.4% | U251 CNS -80.8% | PC-3 prostate -1.36% | SK-MEL-5 melanoma -96% | UACC-62 melanoma -75.8% | LOX IMVI melanoma -68.8% | SK-MEL-28 melanoma -18.4%

COC(=O)[C@]12CC[C@@H](C)[C@H](C)[C@@H]1C1=CC[C@@H]3[C@@]4(C)C(C=O)=C[C@@](C)(COC(=O)/C=C/c5ccccc5)[C@@H]4[C@H](O)C[C@@]3(C)[C@]1(C)CC2
inactive: SF-268 CNS 14.7% | SNB-19 CNS 49.4% | PC-3 prostate 12%
active: DU-145 prostate -3.76% | K-562 leukemia 9.93% | MALME-3M melanoma -43.2% | MDA-MB-231 breast 0.0701% | RXF 393 renal -40.6% | SF-295 CNS 1.14% | SF-539 CNS -10.7% | UACC-257 melanoma -43.2% | M14 melanoma -43% | HCT-15 colon 2.39% | HT29 colon -22.9% | SNB-75 CNS 2.38% | U251 CNS 2.16% | SK-MEL-5 melanoma -64.4% | UACC-62 melanoma -29.7% | LOX IMVI melanoma -95.5% | SK-MEL-28 melanoma -12.5%

COc1cccc(-c2nn(-c3ccccc3)cc2-c2ccnc(NCCNC(=O)Nc3ccccc3)c2)c1
inactive: DU-145 prostate 65.9% | K-562 leukemia 28.2% | MALME-3M melanoma 77.8% | MDA-MB-231 breast 47.9% | RXF 393 renal 63.5% | SF-268 CNS 60.9% | SF-295 CNS 54.4% | SF-539 CNS 83.6% | UACC-257 melanoma 42.9% | M14 melanoma 35.7% | HCT-15 colon 39.3% | HT29 colon 29.6% | SNB-75 CNS 67.7% | SNB-19 CNS 66.5% | U251 CNS 36.8% | PC-3 prostate 30.8% | SK-MEL-5 melanoma 46.1% | UACC-62 melanoma 51.5% | LOX IMVI melanoma 44.4% | SK-MEL-28 melanoma 77.7%

Cc1ccc(S(=O)(=O)NCC[C@@H]2C[C@H]2c2cc3ccccc3s2)cc1
inactive: DU-145 prostate 101% | K-562 leukemia 85.1% | MALME-3M melanoma 99.8% | MDA-MB-231 breast 92.5% | RXF 393 renal 103% | SF-268 CNS 93.3% | SF-295 CNS 103% | SF-539 CNS 98.3% | UACC-257 melanoma 108% | M14 melanoma 108% | HCT-15 colon 101% | HT29 colon 107% | SNB-75 CNS 82.7% | SNB-19 CNS 95.6% | U251 CNS 98.6% | PC-3 prostate 99.8% | SK-MEL-5 melanoma 102% | UACC-62 melanoma 68.1% | LOX IMVI melanoma 96.7% | SK-MEL-28 melanoma 105%

O=C(CC(SCc1ccccc1)c1ccccc1)c1ccccc1 (stereo not given)
inactive: DU-145 prostate 95.5% | K-562 leukemia 95.3% | MALME-3M melanoma 98.5% | MDA-MB-231 breast 98.1% | RXF 393 renal 86.4% | SF-268 CNS 87.6% | SF-295 CNS 94.1% | SF-539 CNS 99% | UACC-257 melanoma 111% | M14 melanoma 87% | HCT-15 colon 74.4% | HT29 colon 86.8% | SNB-75 CNS 87.9% | SNB-19 CNS 88.6% | U251 CNS 86.5% | PC-3 prostate 88.8% | SK-MEL-5 melanoma 97.3% | UACC-62 melanoma 85.3% | LOX IMVI melanoma 85.6% | SK-MEL-28 melanoma 105%

CC(=O)OC[C@H]1OC(Sc2sc(C(=O)c3ccc(Br)cc3)c(N)c2-c2nc3ccccc3s2)[C@H](OC(C)=O)[C@@H](OC(C)=O)[C@@H]1OC(C)=O (stereo not given in full)
active: SNB-75 CNS -16.7%
inactive: DU-145 prostate 35.8% | K-562 leukemia 66.4% | MALME-3M melanoma 20% | MDA-MB-231 breast 10.4% | RXF 393 renal 70.8% | SF-268 CNS 60.9% | SF-295 CNS 69.6% | SF-539 CNS 15.7% | UACC-257 melanoma 80.1% | M14 melanoma 61.6% | HCT-15 colon 59.8% | HT29 colon 63.1% | SNB-19 CNS 75.2% | U251 CNS 57.6% | PC-3 prostate 71.3% | SK-MEL-5 melanoma 22.1% | UACC-62 melanoma 89.3% | LOX IMVI melanoma 37.1% | SK-MEL-28 melanoma 70.7%

CN1CCN(CC(=O)Nc2nc(-c3cccc(NS(=O)(=O)c4cccc5c(N(C)C)cccc45)c3)cs2)CC1
active: K-562 leukemia 9.93%
inactive: DU-145 prostate 81.3% | MALME-3M melanoma 84% | MDA-MB-231 breast 50.3% | RXF 393 renal 70.4% | SF-268 CNS 76.9% | SF-295 CNS 62.1% | SF-539 CNS 75.6% | UACC-257 melanoma 91.2% | M14 melanoma 102% | HCT-15 colon 42.6% | HT29 colon 35.2% | SNB-75 CNS 74.3% | SNB-19 CNS 73.3% | U251 CNS 65.9% | PC-3 prostate 42.2% | SK-MEL-5 melanoma 48.9% | UACC-62 melanoma 54% | LOX IMVI melanoma 29.7% | SK-MEL-28 melanoma 78.2%

COC(=O)[C@]12CC[C@@H](C)[C@H](C)[C@@H]1C1=CC[C@@H]3[C@@]4(C)C(C=O)=C[C@@](C)(COC(C)=O)[C@@H]4[C@H](O)C[C@@]3(C)[C@]1(C)CC2
active: DU-145 prostate -73.1% | K-562 leukemia 4.82% | MALME-3M melanoma -79.2% | MDA-MB-231 breast -39.2% | RXF 393 renal -82% | SF-268 CNS 1.2% | SF-295 CNS -30% | SF-539 CNS -55.4% | UACC-257 melanoma -58.6% | M14 melanoma -43.3% | HCT-15 colon -62.7% | HT29 colon -52.8% | SNB-75 CNS -9.48% | U251 CNS -46.7% | PC-3 prostate 8.44% | SK-MEL-5 melanoma -93.3% | UACC-62 melanoma -46.7% | LOX IMVI melanoma -99.1% | SK-MEL-28 melanoma -52.6%
inactive: SNB-19 CNS 29.4%

OC(c1cccc(-n2ccc(C(F)(F)F)n2)c1)c1cnccc1NC1CCCCCC1 (stereo not given)
inactive: RXF 393 renal 14.2% | SF-268 CNS 64.4% | SF-295 CNS 81.3% | SF-539 CNS 61.3% | SNB-75 CNS 64.4% | SNB-19 CNS 71.1% | PC-3 prostate 41.2% | SK-MEL-5 melanoma 33.8% | UACC-62 melanoma 32.2%
active: DU-145 prostate 2.76% | K-562 leukemia 3.64% | MALME-3M melanoma -79% | MDA-MB-231 breast -76.4% | UACC-257 melanoma -17.8% | M14 melanoma -75.1% | HCT-15 colon -39.2% | HT29 colon -0.162% | U251 CNS -42.6% | LOX IMVI melanoma -91.4% | SK-MEL-28 melanoma -65.3%

NC1=NCc2nc3ccccc3c(=O)n2C1
inactive: DU-145 prostate 113% | K-562 leukemia 87.3% | MALME-3M melanoma 104% | MDA-MB-231 breast 85.7% | RXF 393 renal 91.4% | SF-268 CNS 112% | SF-295 CNS 96.1% | SF-539 CNS 107% | UACC-257 melanoma 95.1% | M14 melanoma 102% | HCT-15 colon 99.2% | HT29 colon 103% | SNB-75 CNS 98.6% | SNB-19 CNS 106% | U251 CNS 103% | PC-3 prostate 112% | SK-MEL-5 melanoma 107% | UACC-62 melanoma 92.3% | LOX IMVI melanoma 99.3% | SK-MEL-28 melanoma 117%

CCn1c(C)nc2cc(C(N)=O)ccc21
inactive: DU-145 prostate 110% | K-562 leukemia 102% | MALME-3M melanoma 96.4% | MDA-MB-231 breast 113% | RXF 393 renal 93.4% | SF-268 CNS 104% | SF-295 CNS 238% | SF-539 CNS 96.4% | UACC-257 melanoma 87.9% | M14 melanoma 95.5% | HCT-15 colon 92.8% | HT29 colon 98.7% | SNB-75 CNS 90.2% | SNB-19 CNS 104% | U251 CNS 95.4% | PC-3 prostate 101% | SK-MEL-5 melanoma 112% | UACC-62 melanoma 89.2% | LOX IMVI melanoma 91.6% | SK-MEL-28 melanoma 113%

Cc1ccc(-c2cc(-c3ccccc3C)[nH]c(=O)c2C#N)s1
inactive: DU-145 prostate 104% | K-562 leukemia 85.6% | MALME-3M melanoma 111% | MDA-MB-231 breast 84.8% | RXF 393 renal 92% | SF-268 CNS 95.8% | SF-295 CNS 99.2% | SF-539 CNS 91.5% | UACC-257 melanoma 107% | M14 melanoma 109% | HCT-15 colon 90.5% | HT29 colon 122% | SNB-75 CNS 71.6% | SNB-19 CNS 88.5% | U251 CNS 91.2% | PC-3 prostate 85.6% | SK-MEL-5 melanoma 89.8% | UACC-62 melanoma 75.5% | LOX IMVI melanoma 82.8% | SK-MEL-28 melanoma 110%
